The record followed here is PubChem BioAssay AID1458 (National Center for Advancing Translational Sciences (NCATS), 2008).

Among all 210,000 compounds or so, about 5,900 (2.8%) were called active. About 5% were inconclusive and are not listed. The full list was thinned out, with actives kept by preference. A number with no mark means an inactive call. Calls follow the shape of the dose curve; as a rule, active = well fitted activation curve with a large enough effect; inconclusive = small, poorly fitted or top-dose-only effect; inactive = no such curve, though single readings can be large or run the other way.
Potency is read from the fitted curve at half-maximal effect.

A short description of this assay: qHTS Assay for Enhancers of SMN2 Splice Variant Expression. Also: nearly all actives have a fitted effect of over 55% in size. As to activity change, positive = activation: % of control where 0% means no effect. Particulars: HEK293 SMN2-luciferase splicing reporter, luminescence, 30-36 h; series mostly up to 46.1 µM; activity change, positive = activation: at the top concentration. The procedure, abridged:
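qHTS luciferase splicing reporter: luminescence rises when SMN2 exon 7 is included in transfected HEK293 cells. Compound exposure lasted 30-36 h at 37C, with 4.5 mM final sodium butyrate as control, followed by a ONE-Glo read.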
Background: Quantitative high-throughput screening tests each substance at several concentrations.
`COc1ccc(S(=O)(=O)N(C)C)cc1NC(=O)CSc1ncccn1`: the “activity change, positive = activation” value is 1.93%.

On to `Fc1ccc(CSc2nnc(-c3cc4c(s3)-c3ccccc3CC4)o2)cc1`, for which the “activity change, positive = activation” value is -4.27%.

In the case of `Cc1ccc2nc(/C(C#N)=C/c3ccc(-c4ccc(C(=O)OC(C)C)cc4)o3)[nH]c2c1`, the Potency was 11.2 µM (active).

Consider `Cc1ccc(NC(=O)Nc2ccccc2)c(Br)c1`, for which the Potency was 12.6 µM (active).

As for `Cc1ccccc1Nc1nc(N)nc(CN2CCN(c3ccccn3)CC2)n1`, the “activity change, positive = activation” value is -2.5%.

Turning to `Cc1cc(Cl)ccc1OCc1nc(-c2ccncc2)no1`, the Potency is 12.6 µM (active).

On to `Cc1cc(C)cc(OCC(=O)Nc2nc(-c3ccc(F)cc3)ns2)c1`, for which the “activity change, positive = activation” value was 0.535%.

As to `Cc1cc(NC(=O)C2CCC(CNS(=O)(=O)c3ccc(Br)s3)CC2)ccc1Br` (stereo not given), the “activity change, positive = activation” value is -18.2%.

`COc1ccc(-c2csc(NC(=O)c3ccc(N4C(=O)CCC4=O)cc3)n2)cc1OC`: the “activity change, positive = activation” value is -3.03%.

In the case of `CCCN1CN=C(NS(=O)(=O)c2ccc(NC(C)=O)cc2)NC1`, the “activity change, positive = activation” value was 18.8%.

`C[N+](C)(C)CCNC(=O)c1c(O)c2c([nH]c1=O)CCCC2`: the “activity change, positive = activation” value is 1.37%.

On to `Cc1nn(C)cc1CNC(=O)Nc1ccc(Cl)cc1`, for which the Potency is 15.8 µM (active).

`O=C(NCc1ccccc1Cl)c1csc2c1CCCCC2`: the “activity change, positive = activation” value is 5.72%.

On to `Cc1nn(CC(=O)O)c(=O)c2cc3cc(F)ccc3n12`, for which the “activity change, positive = activation” value is -7.09%.

`CN(C)c1ccnc2sc(C(=O)c3ccccc3)c(N)c12`: the Potency is 14.1 µM (active).

With `S=C(NCc1ccc2c(c1)OCO2)NCc1ccco1`, the “activity change, positive = activation” value is 0.358%.

`Cc1ccc2nc(COc3ccc(N(C)S(=O)(=O)c4ccccc4)cc3)cc(=O)n2c1`: the “activity change, positive = activation” value was -56.7%.

`CCOC(=O)c1c(-c2ccc(OC)cc2)oc2ccc(OCc3ccc(C(=O)OC)cc3)cc12`: the “activity change, positive = activation” value is -6.6%.

Turning to `CCOc1ccc(/C=N/Nc2nncc(-c3ccccc3)n2)cc1OC`, the “activity change, positive = activation” value was -7.07%.

For `O=C(Nc1ccc2c(c1)OCCO2)C1CCCN(c2ncccn2)C1` (stereo not given), the Potency is 3.98 µM (active).

In the case of `CCCOc1cc(C)c(S(=O)(=O)n2nnc3ccccc32)cc1C`, the “activity change, positive = activation” value is 13.9%.

With `Cc1ccc2oc(C(=O)Nc3ccc(S(=O)(=O)N4CCCCCC4)cc3)cc(=O)c2c1`, the “activity change, positive = activation” value is 5.39%.

Consider `Cc1cc(C)c2nc(NC(=O)c3ccc4c(c3)OCO4)sc2c1`, for which the “activity change, positive = activation” value was 3.44%.

`S=C(NCc1ccco1)Nc1ccc2c(c1)OCCO2`: the Potency was 15.8 µM (active).

For `CCN(CC)c1cc(NC2CCCCC2)c2c3c(onc13)-c1ccccc1C2=O`, the “activity change, positive = activation” value was -17.3%.

Turning to `CCOc1nc(-c2ccc(OC)cc2)ccc1-c1noc(-c2cc(OC)c(OC)c(OC)c2)n1`, the “activity change, positive = activation” value was -12.6%.

Regarding `COc1ccccc1C(=O)NCCn1cc(SCc2ccccc2Cl)c2ccccc21`, the “activity change, positive = activation” value is -39.6%.

`O=C(CSc1ccc(-c2cccs2)nn1)Nc1ccccc1F`: the “activity change, positive = activation” value is -18.9%.

Regarding `CC1CCC2(CC1)N=C(c1ccccc1)C(=O)N2CC(=O)Nc1ccc(F)c(Cl)c1` (stereo not given), the “activity change, positive = activation” value is 6.66%.

On to `O=C(NC(=O)N1CCOCC1)c1ccccc1`, for which the “activity change, positive = activation” value is -3.17%.
